High-throughput results (PubChem BioAssay)
Sampled rows, rich in hits. Any-hit rate of the full collection: about 4.1%.
hcDAF-12 act = H. contortus DAF-12 nuclear receptor activators, primary screen, cell-based, luminescence, HEK293, lit1-tk-luc reporter; hit rate 1.4% among 370,000; activation, % at 6.8 µM; AID 652067, 2013; HEK293 hcDAF-12 lit1-tk-luc reporter; 0% DMSO, 100% Δ7-dafachronic acid;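 active = activation above the mean of all tested compounds plus 3 SD, cut at about 5.5% in these data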;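 also: 100% = response to 3 µM Δ7-dafachronic acid high control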
ssDAF-12 act = S. stercoralis DAF-12 nuclear receptor activators, primary screen, cell-based, luminescence, HEK293, GRIP1 co-expression, lit1-tk-luc; hit rate 1% among 370,000; AID 652126, 2013; Nuclear hormone receptor DAF-12 (Strongyloides stercoralis); HEK293 ssDAF-12/GRIP1 lit1-tk-luc reporter; % of 3 µM dafachronic acid response; activation, % at 6.8 µM;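 active = activation above the mean over all tested compounds plus 3 SD, cut at about 0.9% in these data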;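 also: 0% = DMSO-only wells and 100% = 3 µM delta7-dafachronic acid wells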
DAX1 inh-1 = DAX1 (NR0B1) inhibitors, primary screen, cell-based, HEK293, Gal4-DAX1, luciferase luminescence | HEK293 Gal4-DAX1 luciferase reporter | inhibition, % at 6.75 µM | hit rate 0.99% among 340,000 | AID 504766, 2011;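 active = inhibition above the mean over all tested compounds plus 3 SD, cut at about 4.2% in these data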;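 also: 0% = DAX1-transfected cells with DMSO and 100% = empty-vector control cells with DMSO; inhibition shows as a rise in luminescence from relieved DAX1 repression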
DAX1 inh-2 = DAX1 (NR0B1) inhibitors on StAR promoter, primary screen, cell-based, luminescence, SF-1 (NR5A1), full-length DAX-1 | HEK293T StAR-luciferase reporter, SF-1/DAX-1 repression relief | AID 652010, 2013 | hit rate 1.1% among 370,000 | inhibition, % at 6.8 µM;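 active = inhibition above the mean over all tested compounds plus 3 SD, cut at about 3.6% in these data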;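 also: 0% = DAX-1 cells with DMSO and 100% = cells lacking DAX-1 with DMSO; higher inhibition means more luminescence from relief of DAX-1 repression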
hgDAF-12 ag = H. glycines DAF-12 receptor agonists, primary screen, cell-based, luminescence, HEK293, GAL4 fusion, UAS-luciferase; Nuclear hormone receptor DAF-12 (Heterodera glycines), GAL4 fusion; HEK293 GAL4-hgDAF12 UAS-luciferase reporter, agonist luminescence; normalized to butyrate control; activation, % at 6.8 µM; hit rate 1.8% among 370,000;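 active = activation above a cutoff set at the mean of all screened compounds plus 3 SD, cut at about 10% in these data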;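 also: 0% = DMSO wells and 100% = sodium butyrate wells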
DAX1 inh confirm = DAX1 (NR0B1) inhibitors relieving SF-1 repression, confirmation, cell-based, luminescence, HEK293T, full-length DAX-1, SF-1 activated StAR promoter; shares compounds with DAX1 inh-2; HEK293T StAR-promoter luciferase reporter, SF-1/DAX-1 repression; inhibition, % at 6.8 µM; hit rate 87% among 2,400;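 active = inhibition above the average of every tested compound plus 3 SD, cut at about 3.8% in these data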;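 also: 0% = DAX-1 cells with DMSO and 100% = no DAX-1 control cells with DMSO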
SF1 AF2mut Luc = StAR reporter signal changes without DAX1, counter-screen for DAX1 inhibitor project, cell-based, luminescence, AF-2 mutant SF-1, transactivation; shares compounds with DAX1 inh-2; HEK293 StAR-luciferase, SF-1 AF2 mutant; inhibition, % at 6.8 µM; hit rate 78% among 2,400; AID 652136, 2013;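 active = inhibition above the mean of all tested compounds plus 3 SD, cut at about 3% in these data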;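 also: 0% = DAX-1 transfected cells with DMSO and 100% = cells without DAX-1 with DMSO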
LXR ag = LXR agonists, Gal4 luciferase reporter, confirmation, counter-screen for hcDAF-12 agonist project, cell-based, luminescence, HEK293, H. contortus campaign; shares compounds with hcDAF-12 act; HEK293 Gal4-LXR tk-luc reporter, 24 h; normalized: DMSO 0%, positive control 100%; activation, % at 6.8 µM; 3,400 tested, under 10 active; AID 743027, 2013;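 active = mean percent activation of the reporter above a cutoff set as the average over tested compounds plus their standard deviation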
Target sequence (P55055 whole entry, looked up, the tested form may be a part): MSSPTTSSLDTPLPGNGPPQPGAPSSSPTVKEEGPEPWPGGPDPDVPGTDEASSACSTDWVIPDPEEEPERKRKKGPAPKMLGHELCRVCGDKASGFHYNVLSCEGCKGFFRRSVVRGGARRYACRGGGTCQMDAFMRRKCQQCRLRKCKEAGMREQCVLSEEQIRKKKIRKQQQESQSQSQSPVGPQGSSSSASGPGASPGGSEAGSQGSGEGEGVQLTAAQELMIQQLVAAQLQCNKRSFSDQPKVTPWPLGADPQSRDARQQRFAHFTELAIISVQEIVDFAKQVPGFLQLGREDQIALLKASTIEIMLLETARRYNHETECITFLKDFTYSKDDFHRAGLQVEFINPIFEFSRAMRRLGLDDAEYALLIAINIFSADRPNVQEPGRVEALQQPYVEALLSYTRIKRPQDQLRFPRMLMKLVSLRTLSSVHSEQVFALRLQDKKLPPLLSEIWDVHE
hcDAF12 conf = H. contortus DAF-12 receptor agonists, confirmation, cell-based, luminescence, HEK293, lit1-tk-luc, triplicate; AID 743032, 2013; activation, % at 6.8 µM; shares compounds with hcDAF-12 act; hit rate 61% among 3,400; HEK293 hcDAF-12 lit1-tk-luc reporter; % of Δ7-dafachronic acid response;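 active = mean activation across triplicate tests above the threshold derived from the earlier primary screen, cut at about 5.5% in these data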;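 also: 0% = DMSO only wells and 100% = 3 µM Δ7-dafachronic acid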
An asterisk follows results filed as active; x = not tested or not shown.

SMILES	hcDAF-12 act	ssDAF-12 act	DAX1 inh-1	DAX1 inh-2	hgDAF-12 ag	DAX1 inh confirm	SF1 AF2mut Luc	LXR ag	hcDAF12 conf
COC(=O)C(Cc1c[nH]c2ccccc12)NC(=O)c1ccc2nc[nH]c2c1 (centres undefined)	8.3*	2.1*	4.5*	8.7*	14.0*	12.9*	6.0*	0.8	6.9*
Cc1c(C(=O)Nc2nc3ccccc3[nH]2)oc2ccccc12	24.2*	3.8*	2.3	5.7*	21.1*	13.8*	7.4*	2.0	13.2*
O=S1(=O)C=CCN1Cc1cn(Cc2ccc(C(F)(F)F)cc2)nn1	-2.2	-1.1	x	-0.2	1.1	x	x	x	x
COc1ccccc1NC(CC(=O)c1ccccc1)C(=O)OCC(=O)c1ccc(Br)cc1 (centres undefined)	20.5*	2.1*	0.4	7.8*	23.4*	8.9*	-0.7	2.1	20.8*
O=C(Nc1ccc(N2CCCC2)cc1)c1cccc(F)c1	8.8*	0.1	3.0	4.6*	11.1*	10.4*	2.3	1.2	5.7*
COC(=O)CNc1c(-c2ccccn2)nc2ccc(Br)cn12	7.8*	0.8	1.4	4.9*	9.6	11.6*	6.2*	1.2	6.2*
O=C(Nc1cccc(O)c1)C(=O)Nc1ccccn1	8.2*	-0.3	-2.3	6.1*	8.7	10.0*	5.6*	1.2	4.2
Cc1ccc(O)c(C2=NNC(O)(C(F)(F)F)C2)c1 (centres undefined)	-1.6	-1.6	-1.0	-0.9	-0.5	x	x	x	x
Cc1ccccc1C(=O)NC1CCCCN(C(C)C)C1=O (centres undefined)	-3.0	0.2	x	0.2	1.7	x	x	x	x
CN1/C(=C\C(=O)c2cccs2)Sc2ccccc21	20.9*	2.9*	1.5	4.6*	16.6*	10.4*	7.0*	2.4	21.4*
COc1ccc(C(=O)C2(C(=O)NCc3ccccc3)CC(c3ccccc3C(F)(F)F)=NO2)cc1 (centres undefined)	-1.1	-1.3	x	-0.3	-0.7	x	x	x	x
CC(=O)C1=C(C)N(Cc2ccc(Cl)cc2)C(=S)NC1c1cccc(Br)c1 (centres undefined)	0.6	-1.1	x	-0.6	-2.9	x	x	x	x
Cc1ccc2nc(CSc3nc(C)ccc3C#N)[nH]c2c1	18.8*	1.4*	-0.1	6.0*	18.3*	15.5*	6.2*	2.4	26.3*
Cc1cc(C)nc(SCC(=O)Nc2ccc(S(=O)(=O)Nc3ncccn3)cc2)n1	-0.5	-0.4	0.4	0.4	-2.2	x	x	x	x
O=c1c2cccc3c2c(nn1CN1CCOCC1)-c1ccccc1-3	x	x	2.2	x	x	x	x	x	x
CCCCCCCCN1CCS(=O)(=O)N(Cc2ccc(F)cc2)C(C(=O)OC)C1 (centres undefined)	-2.5	-1.7	x	-0.8	0.9	x	x	x	x
COc1ccc(-c2cc(=O)c3c(O)c(OC)c(O)cc3o2)cc1	6.7*	1.3*	-4.3	5.1*	9.9	15.9*	8.3*	1.4	4.8
